Our source for the outcome and AC50 values is PubChem BioAssay (EPA / NIEHS).

Records with an inconclusive call do not appear. Active and inactive are the calls of the source. Rule for the calls: active = hit-call score of the fitted dose curve at least 0.9, where 1 is the maximum; inconclusive = response in the unintended direction; inactive = score below 0.9.

Read-out in the assay: ABC Transporter (ABCB1), ABCB1 (gene 5243)
As to the kind of experiment: CLD_ABCB1_24hr: CellzDirect (CLD) Gene Expression Assay for ABC Transporter (ABCB1) at 24 hours (AID 2283684).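 For AC50: potency for increase in ABCB1 mRNA relative to DMSO vehicle.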 The procedure:
CLD_24hr is a cell-based, multiplexed-readout assay that uses hepatocyte, a human liver primary cell, with measurements taken at 24 hours after chemical dosing in a 96-well plate.CLD_ABCB1_24hr is one of 16 assay component(s) measured or calculated from the CLD_24hr assay. It is designed to make measurements of mRNA induction, a form of inducible reporter, as detected with chemiluminescence signals by Quantitative Nuclease Protection Assay (qNPA) technology.Data from the assay component CLD_ABCB1_24hr was analyzed at the endpoint, CLD_ABCB1_24hr, in the positive analysis fitting direction relative to DMSO as the negative control and baseline of activity. Using a type of inducible reporter, gain-of-signal activity can be used to understand changes in the reporter gene as they relate to the gene ABCB1. Furthermore, this assay endpoint can be referred to as a primary readout. To generalize the intended target to other relatable targets, this assay endpoint is annotated to the transporter intended target family, where subfamily is ABC transporter.
Human hepatocyte cultures were treated daily for two consecutive days with fresh dosing solutions containing appropriate concentrations of the 320 ToxCast chemicals (chemical identities were blinded to CellzDirect and other ToxCast collaborators), vehicle control (0.2% DMSO), and positive control inducers as summarized in Table 1. Due to the large number of treatment groups and chemicals examined, the ToxCast chemicals were divided into two groups (spanning two independent cultures of hepatocytes from separate donor preparations (Hu778: ToxCast plates 1 and 2; Hu776: ToxCast plates 3 and 4). Each preparation of human hepatocyte cultures was treated with respective vehicle control, medium only control, set of six positive controls/reference chemicals for the five hepatic receptor pathways, and a subset of eight of the ToxCast chemicals (indoxacarb, pyrithiobac-sodium, norflurazon, cyhalofop-butyl, methomyl, thiram, acetochlor, and propiconazole). These replicate data, coupled with internal replicates designed within the blinded ToxCast chemical library, provided additional data to evaluate interindividual differences between hepatocyte preparations and their potential impact on chemical profiles.Cell morphology and integrity were evaluated using phase-contrast microscopy as an indicator of hepatocyte cell health (Tyson & Green, 1987). Cultures for each treatment group (i.e., media, vehicle [0.2% DMSO], positive control inducers [multiple concentrations], and the ToxCast chemicals [multiple concentrations]) were observed and cell morphology was assessed relative to vehicle control cultures at each harvest time point (0, 6, 24, or 48 h). […] Images were evaluated at the conclusion of the study to assess changes in cell integrity and account for the effects of chemical exposure on uncharacteristic changes in concentration-dependent gene expression profiles. The results from these determinations of apparent cytotoxicity were annotated (yes/no) alongside the corresponding qNPA data for reference.At the conclusion of each treatment period, hepatocyte cultures (96-well) were washed with 1 volume of HBSS, lysed by addition of 25 ul ArrayPlate lysis buffer (HTG, Tucson, AZ), and 70 ul/well of Denaturation Oil, denatured by incubation at 95C for 10 min, and frozen at approximately -70C until analysis by nuclease protection assay (qNPA) (Roberts et al., 2007). For qNPA analysis, cell lysates were thawed at 50C for approximately 30 min, qNPA probes were added, and samples were incubated at 95C for 10 min to begin the detection process by denaturing the target RNA, dissociating the duplexes and secondary structure hybridization. At the conclusion of the hybridization period, S1 nuclease reagent was added to each sample to digest all nonprotected nucleotides at 50C for 60-90 min. […]
Turning to `CNc1cnn(-c2cccc(C(F)(F)F)c2)c(=O)c1Cl`, the molecule was called inactive. On the same count and under the same terms, the entry for `CSc1nc(NC(C)C)nc(NC(C)C)n1` is “inactive”; for `CCOP(=S)(OCC)Oc1cc(C)nc(C(C)C)n1` it is “inactive”. On the same count and under the same terms, the entry for `C#CC(C)(C)NC(=O)c1cc(Cl)cc(Cl)c1` is “inactive”; for `CCOC(=O)CC(SP(=O)(OC)OC)C(=O)OCC` (stereo not given) it is “inactive”. On to `CCCOCC(=Nc1ccc(Cl)cc1C(F)(F)F)n1ccnc1`, for which the AC50 was 32 µM (active). As to `COc1cccc(C(=O)NN(C(=O)c2cc(C)cc(C)c2)C(C)(C)C)c1C`, the outcome was inactive. As to `CC(C)[C@H](C(=O)O[C@H](C#N)c1cccc(Oc2ccccc2)c1)c1ccc(Cl)cc1`, the molecule was called inactive.

As to `CCOP(=S)(Oc1cnc(C(C)(C)C)nc1)OC(C)C` (stereo not given), the molecule was classed as inactive. Still for that read-out and setting: the entry for `COP(=O)(OC)C(O)C(Cl)(Cl)Cl` (stereo not given) is “inactive”. Still for that read-out and setting: with `O=C(O)c1cc(Oc2ccc(C(F)(F)F)cc2Cl)ccc1[N+](=O)[O-]` the entry was “inactive”.

Regarding `CCNc1nc(Cl)nc(NC(C)(C)C#N)n1`, the call was inactive. Same read-out and setting: the entry for `CC(COc1ccc(Oc2ccccc2)cc1)Oc1ccccn1` (stereo not given) is “inactive”. Same read-out and setting: the entry for `CCc1cccc(CC)c1N(COC)C(=O)CCl` is “inactive”; for `CCCCOC(=O)[C@@H](C)Oc1ccc(Oc2ccc(C#N)cc2F)cc1` it is “inactive”; for `CCOP(=S)(OCC)Oc1ccc2c(C)c(Cl)c(=O)oc2c1` it is “inactive”. Still for that read-out and setting: the entry for `CNC(=O)Oc1cccc2c1OC(C)(C)O2` is “inactive”; for `CCC(=NOC/C=C/Cl)C1=C(O)CC(C2CCOCC2)CC1=O` (stereo not given) it is “inactive”; for `O=c1ccc(=O)[nH][nH]1` it is “inactive”. Regarding `COP(=O)(OC)SCn1c(=O)oc2cc(Cl)cnc21`, the call was inactive. Consider `CC(Oc1cccc(Cl)c1)C(=O)O` (stereo not given), for which the outcome was inactive. The same measure, in the same setting: the entry for `CCCCN(CC)c1c([N+](=O)[O-])cc(C(F)(F)F)cc1[N+](=O)[O-]` is “inactive”; for `CCOP(=S)(OCC)SCCSCC` it is “inactive”; for `CNC(=O)ON=C(C)SC` it is “inactive”. On to `CC(C)N(C(=O)SCC(Cl)=C(Cl)Cl)C(C)C`, for which the AC50 was 35.3 µM (active). Take `CC(C1CC1)C(O)(Cn1cncn1)c1ccc(Cl)cc1` (stereo not given): the molecule was called inactive.

`Nc1nc(N)nc(NC2CC2)n1`: the molecule was classed as inactive.

Take `Cc1nn(-c2cc(NS(C)(=O)=O)c(Cl)cc2Cl)c(=O)n1C(F)F`: the molecule was called inactive.

As to `COP(=O)(NC(C)=O)SC` (stereo not given), the molecule was classed as inactive. With `CCCCOC(=O)c1ccccc1C(=O)O`, the result was inactive. Still for that read-out and setting: the entry for `COc1cc(OC)nc(Sc2cccc(Cl)c2C(=O)O)n1` is “inactive”. Regarding `CC1=NNC(=O)N(/N=C/c2cccnc2)C1`, the molecule was called inactive.

With `S=C1NCCN1`, the molecule was classed as inactive. Still for that read-out and setting: with `COP(=O)(OC)OC(Br)C(Cl)(Cl)Br` (stereo not given) the entry was “inactive”. On the same count and under the same terms, with `C[N+]1(C)CCCCC1` the entry was “inactive”; with `CSC1=N[C@@](C)(c2ccccc2)C(=O)N1Nc1ccccc1`, “inactive”; with `CNC(=O)ON=C(SC)C(=O)N(C)C`, “inactive”. As for `CCCSP(=O)(OCC)SCCC`, the call was inactive. Still for that read-out and setting: with `C#CCC1=C(C)C(OC(=O)C2C(C=C(C)C)C2(C)C)CC1=O` (stereo not given) the entry was “inactive”. On the same count and under the same terms, the entry for `CCc1cccc(C)c1N(C(=O)CCl)C(C)COC` (stereo not given) is “inactive”.
